PfHsp40 yeast: rescue of PfHsp40-mediated yeast toxicity | AID 504582 | growth rescue, % at 12.5 µM | 340,000 compounds, 0.68% hits | S. cerevisiae expressing PfHsp40, growth rescue, ATP luminescence; in the data active means growth rescue above about 28%, passing the limit was not always enough; inconclusive means no clear call, values can overlap the other calls;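 further: yeast W303a lacking pdr1 and pdr3 grown in galactose medium; growth measured after three days at 30 °C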
Mtb BioA inh: inhibitors of Mycobacterium tuberculosis BioA enzyme. purified M. tuberculosis BioA enzyme, plate reader. inhibition, % at 9.99 µM. 360,000 compounds, 0.096% hits. AID 602481; in the data active means inhibition above about 40%; inconclusive means no clear call, values can overlap the other calls
RN4220 kill: kills Staphylococcus aureus RN4220; S. aureus RN4220 growth, OD600, 16 h; inhibition, % (concentration not given with the values); 330,000 compounds, 0.33% hits; AID 1259311; in the data active means inhibition above about 85%
ugtP null kill: kills S. aureus RN4220 lacking UgtP; S. aureus RN4220 ugtP deletion, OD600 growth, 16 h; growth inhibition, % (no concentration beside the values); 330,000 compounds, 0.54% hits; in the data active means growth inhibition above about 68%
Mtb betalactam: beta-lactam sensitization of Mtb H37Rv; M. tuberculosis H37Rv growth with meropenem, percent inhibition; inhibition, % at 25 µM; 330,000 compounds, 0.27% hits; call rule not given here;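 further: growth measured after seven days incubation then overnight dye step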
Numbers stand for hits; – = inactive; ? = inconclusive; · = no result given. An excerpt weighted towards active compounds, which were near 0.9% of everything screened.

SMILES	PfHsp40 yeast	Mtb BioA inh	RN4220 kill	ugtP null kill	Mtb betalactam
Fc1ccccc1COc1ccc(Br)cc1CNCc1ccncc1	242	–	–	–	–
COc1ccc(C(N)=NOC(=O)c2ccc(C)c([N+](=O)[O-])c2)cc1	·	·	–	–	·
CN(C)S(=O)(=O)c1ccc2c(c1)nc(CCC(=O)NCC1CCCCC1)n2C	–	–	–	–	–
CCn1c(=O)c(C(=O)NNC(=O)c2cccc(Cl)c2)c(O)c2ccccc21	–	–	100.0	100.1	–
COc1ccc(-n2sc3ccc(F)cc3c2=O)cc1	125.5	–	·	·	–
O=c1c(Br)ccc(Br)cc1Br	77	–	–	–	·
O=C1C=C(c2ccc3ncccc3c2)CC(c2ccc(Cl)cc2)C1 (stereo not given)	·	·	–	–	·
COc1ccc(C(=O)NNC(=S)NC(=O)c2ccc(Cl)cc2)cc1	–	·	–	–	–
CCCCn1c(=O)c(C(=O)Nc2cnccn2)c(O)c2ccccc21	–	·	–	83	–
Oc1cccc(/C=C/c2ccc3cccc(O)c3n2)c1	–	–	–	–	–
CCCCCCC[N+](CC)(CC)CCCCc1ccc(Cl)cc1	–	–	95	100	–
CCOC1=C(C#N)CC2(CC1)c1ccccc1-c1ccccc12	–	–	–	–	·
O=c1c2cc(Cl)ccc2nc(-c2ccc([N+](=O)[O-])cc2)n1O	179	·	–	–	–
NC(=O)C1CCN(C2CC(=O)N(c3ccc(F)c(Cl)c3)C2=O)CC1 (stereo not given)	204	–	–	–	–
O=C(O)CN1C(=O)/C(=C\c2cc(Br)ccc2OCc2ccccc2Cl)SC1=S	–	–	–	–	–
CCOC(=O)Cn1nc(-c2ccccc2)c2ccccc2c1=O	–	–	–	–	–
Clc1ccc(OCc2nc(-c3ccncc3)no2)c(Br)c1	597	–	–	–	–
CC(C)(C)c1ccc(C(=O)NNC(=S)NC(=O)c2cccnc2)cc1	109	–	–	–	–
COc1cc(OC)c([C@H]2C=C(C)[C@H]3C[C@@H]2C3(C)C)c(OC)c1	–	–	–	94	–
CCC[C@@H](CN1CCC[C@H]1CN1C(N)=NC[C@@H]1Cc1ccccc1)N1C[C@@H](Cc2ccccc2)N(CCCC2CCCC2)C1=N	–	–	·	·	–
Cn1c(=O)c(C(=O)NNC(=O)c2ccccc2Br)c(O)c2ccccc21	–	–	–	–	–
CC1CN(C(C)CO)C(=O)c2cccc(NC(=O)c3ccncc3)c2OC1CN(C)Cc1ccc(Cl)c(Cl)c1 (stereo not given)	·	·	–	–	·
CC(C(=O)CC(=O)OC(C)(C)C)C(O)c1c(F)cccc1Cl (stereo not given)	·	·	–	–	·
CCOC(=O)c1sc(=S)n(-c2ccccc2Cl)c1C	–	–	–	–	–
CC(C)(C)C(=O)NC(=S)NNC(=O)c1ccc(-c2ccccc2)cc1	–	–	92	–	–
SMILES	PfHsp40 yeast	Mtb BioA inh	RN4220 kill	ugtP null kill	Mtb betalactam
CCC[n+]1c(C)sc2c3c(ccc21)CCCC3	–	–	97	95	–
Cc1ccccc1-c1nnn(CC(N)=NO)n1	·	·	–	–	·
COc1cccc(C=NNC(=O)CSc2ccccc2C)c1O	·	·	–	–	·
COc1ccc(OCC(=O)Nc2ccc(N3CCN(C(=O)c4ccccc4)CC3)c(Cl)c2)cc1	39	–	–	–	–
Cc1cc(NC(=S)NC(=O)/C=C/c2ccc(S(=O)(=O)N3CCOCC3)cc2)ccc1Br	–	·	–	–	–
COC(=O)C1=C(c2ccccc2)CC2CCC1N2C(=O)N1CCCC1 (stereo not given)	·	·	–	–	·
CSC(=S)N/N=C/c1ccccc1	257.1	–	·	·	–
O=S(=O)(NCc1ccccc1)C1CC2C=CC1C2 (stereo not given)	·	·	–	–	·
O=c1c2ccccc2c(-c2ccccc2)nn1Cc1c(Cl)cccc1Cl	–	–	–	96	–
O=c1c2ccccc2nc(COc2ccccc2)n1/N=C/c1ccc(O)cc1O	52.3	·	·	·	–
COc1cc(C=NO)cc(Br)c1OCc1cccc(Cl)c1	·	·	–	–	·
CCc1ccc(NC(=O)C(CC)Sc2nc3ccsc3c(=O)n2CCC(=O)O)cc1 (stereo not given)	–	–	–	–	–
CCOC(=O)C[N+](C)(C)CCOC1CC2CCC1(C)C2(C)C (stereo not given)	–	·	–	–	–
O=[N+]([O-])c1ccc(O)c(C2=NNC(c3ccccc3F)C2)c1 (stereo not given)	–	–	92	94	–
O=c1c2ccccc2nc(-c2ccc(Cl)c(Cl)c2)n1O	–	–	–	–	–
Cc1cc(C(=O)N/N=C/c2cccc([N+](=O)[O-])c2)c2ccccc2n1	34	·	·	·	–
CCOC(=O)Cc1c(Sc2ccccc2)c2ccccc2n1C	–	·	–	95.0	–
COc1ccc(S(=O)(=O)N(C)CC2Oc3ccc(NS(=O)(=O)c4cccs4)cc3C(=O)N(C(C)CO)CC2C)cc1 (stereo not given)	·	·	–	–	·
CCOc1cc(CNCc2ccncc2)cc(Br)c1OCc1ccc(F)cc1	–	–	–	94	–
Oc1ccc(Br)cc1-c1cc(-c2ccccc2)n[nH]1	–	–	–	–	–
Cc1ccc(O)c(C2=NNC(O)(C(F)(F)F)C2)c1 (stereo not given)	39	·	·	·	–
Cc1nn(C(C)C(=O)NC2C(=O)N3C(C(=O)O)=C(CSc4nnnn4C)CSC23)cc1Cl (stereo not given)	–	–	100	99	–
O=C(Nc1ccc(Cl)cc1)N1CCCN(c2ccc(C(F)(F)F)cc2[N+](=O)[O-])CC1	44	–	·	·	–
O=C(Nc1ccc(F)c(Cl)c1)Nc1csc2ccccc12	–	–	100.0	100.2	–
Cc1ccc(S(=O)(=O)N2CCOC23CCN(C(=O)c2cc(Cl)ccc2Cl)CC3)cc1	91	–	–	–	–
SMILES	PfHsp40 yeast	Mtb BioA inh	RN4220 kill	ugtP null kill	Mtb betalactam
CCN1[C@H](C(=O)NCc2ccccc2)[C@@H](CO)[C@@H]2Cn3c(ccc(-c4ccncc4)c3=O)[C@@H]21	·	–	·	·	·
Cc1cc(C(=O)Nc2nc(-c3ccccn3)cs2)ccc1[N+](=O)[O-]	73	·	–	–	–
COc1cc(OC)c(NC(=O)C(=O)CC(=O)c2ccc(C)cc2C)cc1Cl	–	–	84.6	–	–
CCN1CC2C3C(=O)N(Cc4ccccc4)C(=O)C3[C@](CC)(C1=O)N2C(=O)c1ccc(C(F)(F)F)cc1 (stereo not given in full)	·	·	–	–	·
O=C(C=Cc1ccc(S(=O)(=O)N2CCOCC2)cc1)NC(=S)NCCCn1ccnc1	·	·	–	–	·
CCOC(=O)C1C2COc3ccc(Br)cc3C2N2C(=O)c3c(C)cc(C)cc3NC(=O)[C@@]12C (stereo not given in full)	·	·	–	–	·
CCNc1ccc(Br)cc(C(=O)/C=C/c2ccc3c(c2)OCO3)c1=O	37	–	–	–	–
CCOC(=O)C1CCN(C2CC(=O)N(c3cccc(Cl)c3)C2=O)CC1 (stereo not given)	176	–	–	–	–

Screens from PubChem.
